Common to all, as to assay: DAPPL (digital affinity profiling via proximity ligation, sequencing); 10 mM Tris-HCl pH 7.5, 50 mM NaCl, 1 mM DTT, 4% glycerol, room temperature, 30 min; GST-TFs on glutathione beads, 16-mer random dsDNA library, 0.1% formaldehyde crosslink after washing; high values mean tight binding
One experiment has as its target T1, FEV (Homo sapiens, UniProt Q99581 1-238).
T1 sequence: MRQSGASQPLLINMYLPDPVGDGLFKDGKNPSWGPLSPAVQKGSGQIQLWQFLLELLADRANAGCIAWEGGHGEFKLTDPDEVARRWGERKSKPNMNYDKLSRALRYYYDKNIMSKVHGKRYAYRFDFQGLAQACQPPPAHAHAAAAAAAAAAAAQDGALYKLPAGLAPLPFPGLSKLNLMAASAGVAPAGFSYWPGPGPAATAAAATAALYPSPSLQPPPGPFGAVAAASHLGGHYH
The note with it: protein: recombinant; tags: N-terminal GST; dsDNA, one strand shown. The gist of the method: (§1)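 Yeast served to express human transcription factors as GST fusions, which were then captured on glutathione beads and labelled with DNA barcodes. Pooled with a tag-only sample, they were incubated with 200 nmole of a 16-mer random double-stranded DNA library for 30 min at room temperature in Tris/NaCl/DTT/glycerol buffer, washed, crosslinked with 0.1% formaldehyde, ligated by proximity, amplified by PCR and sequenced. Dividing each hexamer's read frequency for a factor by its frequency for the tag-only sample gives the binding signal.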

The target in another experiment is ETV5 (Homo sapiens, UniProt P41161 1-510). The note with it: protein: recombinant; tags: N-terminal GST; dsDNA, one strand shown. A digest of the protocol: as §1
Chain of ETV5 (P41161 whole entry): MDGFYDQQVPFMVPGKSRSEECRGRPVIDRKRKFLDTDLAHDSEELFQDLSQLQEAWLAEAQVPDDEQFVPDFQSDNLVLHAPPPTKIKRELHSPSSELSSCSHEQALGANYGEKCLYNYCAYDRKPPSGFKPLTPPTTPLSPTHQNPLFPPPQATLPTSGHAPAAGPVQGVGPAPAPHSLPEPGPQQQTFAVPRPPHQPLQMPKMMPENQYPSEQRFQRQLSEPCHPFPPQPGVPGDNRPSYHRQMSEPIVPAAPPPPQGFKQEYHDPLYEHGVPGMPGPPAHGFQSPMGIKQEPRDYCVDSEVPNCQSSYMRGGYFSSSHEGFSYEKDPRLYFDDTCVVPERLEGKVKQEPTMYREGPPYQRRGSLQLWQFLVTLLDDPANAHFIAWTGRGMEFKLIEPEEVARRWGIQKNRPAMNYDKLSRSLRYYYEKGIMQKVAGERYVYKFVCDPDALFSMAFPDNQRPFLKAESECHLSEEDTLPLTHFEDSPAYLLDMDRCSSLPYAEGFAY
A further experiment has as its target HSF1 (Homo sapiens, UniProt Q00613 1-529). The note with it: protein: recombinant; tags: N-terminal GST; chain copies: 3; dsDNA, one strand shown. The gist of the method: as §1
A further experiment concerns the target T2, SPIC (Homo sapiens, UniProt Q8N5J4 1-248).
T2 sequence: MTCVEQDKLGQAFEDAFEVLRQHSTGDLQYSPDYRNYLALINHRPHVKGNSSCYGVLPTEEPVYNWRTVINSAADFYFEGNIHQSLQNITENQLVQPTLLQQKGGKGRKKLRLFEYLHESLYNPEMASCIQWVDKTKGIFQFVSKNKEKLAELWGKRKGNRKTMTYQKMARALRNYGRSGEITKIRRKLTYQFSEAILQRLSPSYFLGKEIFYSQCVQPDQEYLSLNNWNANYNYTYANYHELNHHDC
To be noted: protein: recombinant; tags: N-terminal GST; dsDNA, one strand shown. The gist of the method: as §1

The target in the next experiment is ELF4 (Homo sapiens, UniProt Q99607 1-663). The note with it: protein: recombinant; tags: N-terminal GST; dsDNA, one strand shown. A digest of the protocol:
as §1

A further experiment addresses T3, ELK4 (Homo sapiens, UniProt P28324-2 1-405).
T3 sequence: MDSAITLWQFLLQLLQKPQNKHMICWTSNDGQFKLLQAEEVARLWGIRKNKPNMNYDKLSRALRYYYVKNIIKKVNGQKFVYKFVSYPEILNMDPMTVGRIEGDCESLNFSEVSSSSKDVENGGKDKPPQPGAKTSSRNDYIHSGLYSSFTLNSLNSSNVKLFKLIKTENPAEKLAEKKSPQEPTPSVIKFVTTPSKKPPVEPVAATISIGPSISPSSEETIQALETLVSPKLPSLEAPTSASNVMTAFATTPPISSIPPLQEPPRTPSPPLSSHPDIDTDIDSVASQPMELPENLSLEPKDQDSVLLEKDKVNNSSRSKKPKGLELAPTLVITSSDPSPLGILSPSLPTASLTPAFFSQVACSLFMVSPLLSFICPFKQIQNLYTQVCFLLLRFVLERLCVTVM
To be noted: protein: recombinant; tags: N-terminal GST; dsDNA, one strand shown. The gist of the method:
as §1

The next experiment deals with T4, ETV2 (Homo sapiens, UniProt O00321 1-342).
T4 sequence: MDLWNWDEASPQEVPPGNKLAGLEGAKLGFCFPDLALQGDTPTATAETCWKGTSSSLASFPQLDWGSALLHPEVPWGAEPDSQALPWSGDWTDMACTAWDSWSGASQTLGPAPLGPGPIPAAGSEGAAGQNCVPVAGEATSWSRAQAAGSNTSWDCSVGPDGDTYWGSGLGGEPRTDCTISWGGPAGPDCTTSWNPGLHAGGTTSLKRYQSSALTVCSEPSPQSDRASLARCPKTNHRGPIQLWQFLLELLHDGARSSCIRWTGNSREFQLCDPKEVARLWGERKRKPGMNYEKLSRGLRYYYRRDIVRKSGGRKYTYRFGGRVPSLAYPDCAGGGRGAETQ
To be noted: protein: recombinant; tags: N-terminal GST; dsDNA, one strand shown. The gist of the method: as §1

Another experiment addresses T5, ELF3 (Homo sapiens, UniProt P78545 1-371).
T5 sequence: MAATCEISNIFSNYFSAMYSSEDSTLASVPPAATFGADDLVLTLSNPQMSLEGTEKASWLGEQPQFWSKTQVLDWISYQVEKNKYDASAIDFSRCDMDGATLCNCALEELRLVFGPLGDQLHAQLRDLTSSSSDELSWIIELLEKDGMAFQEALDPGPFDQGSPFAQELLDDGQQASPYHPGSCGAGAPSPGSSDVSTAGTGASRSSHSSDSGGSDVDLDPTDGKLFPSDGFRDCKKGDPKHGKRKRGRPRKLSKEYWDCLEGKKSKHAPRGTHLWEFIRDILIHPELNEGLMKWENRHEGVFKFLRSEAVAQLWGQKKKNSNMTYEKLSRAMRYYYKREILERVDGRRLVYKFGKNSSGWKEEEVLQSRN
The note with it: protein: recombinant; tags: N-terminal GST; dsDNA, one strand shown. The gist of the method: as §1

For a further experiment, the target named is CRX (Homo sapiens, UniProt O43186 1-299). To be noted: protein: recombinant; tags: N-terminal GST; dsDNA, one strand shown. The gist of the method: as §1
Chain of CRX (O43186 whole entry): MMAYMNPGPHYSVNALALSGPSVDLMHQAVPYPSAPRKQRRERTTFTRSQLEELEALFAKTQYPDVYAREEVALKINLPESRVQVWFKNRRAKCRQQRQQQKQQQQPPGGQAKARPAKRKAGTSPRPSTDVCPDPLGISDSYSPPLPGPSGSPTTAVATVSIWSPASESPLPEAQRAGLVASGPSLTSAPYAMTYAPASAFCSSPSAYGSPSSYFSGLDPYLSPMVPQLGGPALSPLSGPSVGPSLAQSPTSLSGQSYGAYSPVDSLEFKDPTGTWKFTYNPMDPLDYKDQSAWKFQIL
A further experiment has as its target ETV1 (Homo sapiens, UniProt P50549 1-477). To be noted: protein: recombinant; tags: N-terminal GST; dsDNA, one strand shown. The gist of the method:
as §1

Chain of HSF1 (Q00613 whole entry): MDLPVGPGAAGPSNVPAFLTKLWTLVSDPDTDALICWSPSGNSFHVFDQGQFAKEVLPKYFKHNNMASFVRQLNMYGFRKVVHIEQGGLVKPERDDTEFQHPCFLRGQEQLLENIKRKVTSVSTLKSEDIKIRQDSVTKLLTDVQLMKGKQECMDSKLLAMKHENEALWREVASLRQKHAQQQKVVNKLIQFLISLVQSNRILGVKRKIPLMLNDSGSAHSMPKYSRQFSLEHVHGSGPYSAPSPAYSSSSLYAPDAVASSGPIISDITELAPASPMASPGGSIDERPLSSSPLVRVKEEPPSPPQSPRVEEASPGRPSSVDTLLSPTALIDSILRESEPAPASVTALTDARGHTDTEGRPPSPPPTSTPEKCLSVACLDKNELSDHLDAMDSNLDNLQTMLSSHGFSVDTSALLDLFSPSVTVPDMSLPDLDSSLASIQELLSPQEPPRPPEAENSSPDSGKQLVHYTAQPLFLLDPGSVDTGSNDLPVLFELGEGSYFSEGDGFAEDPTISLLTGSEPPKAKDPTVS
Chain of ETV1 (P50549 whole entry): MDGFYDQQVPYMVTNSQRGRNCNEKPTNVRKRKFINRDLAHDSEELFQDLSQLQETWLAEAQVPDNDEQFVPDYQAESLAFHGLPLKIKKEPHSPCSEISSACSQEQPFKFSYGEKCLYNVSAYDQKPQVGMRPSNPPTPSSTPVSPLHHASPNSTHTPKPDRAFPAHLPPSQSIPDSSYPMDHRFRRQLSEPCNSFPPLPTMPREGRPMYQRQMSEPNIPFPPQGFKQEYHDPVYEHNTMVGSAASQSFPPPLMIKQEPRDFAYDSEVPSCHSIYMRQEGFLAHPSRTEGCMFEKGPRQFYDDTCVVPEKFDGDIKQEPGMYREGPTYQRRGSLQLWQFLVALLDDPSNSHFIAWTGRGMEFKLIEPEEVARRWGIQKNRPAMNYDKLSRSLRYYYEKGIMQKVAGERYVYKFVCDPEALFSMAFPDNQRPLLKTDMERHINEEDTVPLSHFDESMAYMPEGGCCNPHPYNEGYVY
Chain of ELF4 (Q99607 whole entry): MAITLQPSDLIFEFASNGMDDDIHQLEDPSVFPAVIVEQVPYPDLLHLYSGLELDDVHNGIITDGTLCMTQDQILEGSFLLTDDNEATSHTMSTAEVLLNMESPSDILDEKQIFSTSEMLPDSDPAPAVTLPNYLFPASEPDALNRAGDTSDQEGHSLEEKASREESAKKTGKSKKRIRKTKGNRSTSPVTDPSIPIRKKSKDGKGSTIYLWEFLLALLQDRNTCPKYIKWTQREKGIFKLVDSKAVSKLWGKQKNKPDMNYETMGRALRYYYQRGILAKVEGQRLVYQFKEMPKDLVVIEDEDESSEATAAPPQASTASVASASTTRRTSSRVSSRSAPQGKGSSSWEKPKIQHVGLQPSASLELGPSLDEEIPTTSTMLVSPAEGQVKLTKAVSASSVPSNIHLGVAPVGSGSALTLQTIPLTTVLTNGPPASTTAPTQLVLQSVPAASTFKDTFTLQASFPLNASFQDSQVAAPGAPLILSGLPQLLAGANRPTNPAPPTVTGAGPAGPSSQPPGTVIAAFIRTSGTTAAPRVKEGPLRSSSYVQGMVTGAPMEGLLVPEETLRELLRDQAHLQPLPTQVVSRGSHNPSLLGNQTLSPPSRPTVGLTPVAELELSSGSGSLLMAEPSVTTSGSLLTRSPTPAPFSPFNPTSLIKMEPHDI

For the sequence CCTCAA, the binding signal was 1.42 fold enrichment (6-mer frequency, TF over GST control) in the experiment with FEV; 1.42 fold enrichment (6-mer frequency, TF over GST control) with ETV5; 1.2 fold enrichment (6-mer frequency, TF over GST control) in the experiment with HSF1; 1.46 fold enrichment (6-mer frequency, TF over GST control) in the experiment with SPIC; 1.38 fold enrichment (6-mer frequency, TF over GST control) with ELF4; 1.35 fold enrichment (6-mer frequency, TF over GST control) in the experiment with ELK4. For the same sequence, the binding signal with ETV2 was 1.61 fold enrichment (6-mer frequency, TF over GST control); with ELF3, 1.54 fold enrichment (6-mer frequency, TF over GST control); with CRX, 1.15 fold enrichment (6-mer frequency, TF over GST control); with ETV1, 1.42 fold enrichment (6-mer frequency, TF over GST control).

With TACAAG, the binding signal with FEV is 1.01 fold enrichment (6-mer frequency, TF over GST control); with ETV5 it was 1.15 fold enrichment (6-mer frequency, TF over GST control); in the experiment with HSF1 it was 1.07 fold enrichment (6-mer frequency, TF over GST control); with SPIC it was 1.17 fold enrichment (6-mer frequency, TF over GST control); in the experiment with ELF4 it was 1.1 fold enrichment (6-mer frequency, TF over GST control); with ELK4, 1.16 fold enrichment (6-mer frequency, TF over GST control). Moreover, the binding signal with ETV2 is 1.03 fold enrichment (6-mer frequency, TF over GST control); in the experiment with ELF3, 1.23 fold enrichment (6-mer frequency, TF over GST control); with CRX it was 1.11 fold enrichment (6-mer frequency, TF over GST control); with ETV1, 1.06 fold enrichment (6-mer frequency, TF over GST control).

Consider TGACCT, for which the binding signal with FEV was 1.69 fold enrichment (6-mer frequency, TF over GST control); with ETV5, 1.68 fold enrichment (6-mer frequency, TF over GST control); with HSF1 it was 1.5 fold enrichment (6-mer frequency, TF over GST control); with SPIC, 1.79 fold enrichment (6-mer frequency, TF over GST control); with ELF4 it was 1.82 fold enrichment (6-mer frequency, TF over GST control); with ELK4, 1.74 fold enrichment (6-mer frequency, TF over GST control). The binding signal with ETV2 is 1.65 fold enrichment (6-mer frequency, TF over GST control); in the experiment with ELF3 it was 1.68 fold enrichment (6-mer frequency, TF over GST control); with CRX, 1.36 fold enrichment (6-mer frequency, TF over GST control); in the experiment with ETV1 it was 1.88 fold enrichment (6-mer frequency, TF over GST control).

Regarding TTGCTA, the binding signal with FEV is 1.24 fold enrichment (6-mer frequency, TF over GST control); with ETV5, 1.3 fold enrichment (6-mer frequency, TF over GST control); in the experiment with HSF1, 1.48 fold enrichment (6-mer frequency, TF over GST control); with SPIC it was 1.4 fold enrichment (6-mer frequency, TF over GST control); with ELF4, 1.29 fold enrichment (6-mer frequency, TF over GST control); in the experiment with ELK4, 1.46 fold enrichment (6-mer frequency, TF over GST control). Further, the binding signal with ETV2 is 1.35 fold enrichment (6-mer frequency, TF over GST control); with ELF3, 1.31 fold enrichment (6-mer frequency, TF over GST control); with CRX, 1.5 fold enrichment (6-mer frequency, TF over GST control); with ETV1, 1.37 fold enrichment (6-mer frequency, TF over GST control).

For the sequence TAGGCT, the binding signal was 1.25 fold enrichment (6-mer frequency, TF over GST control) with FEV; 1.19 fold enrichment (6-mer frequency, TF over GST control) with ETV5; 1.45 fold enrichment (6-mer frequency, TF over GST control) in the experiment with HSF1; 1.29 fold enrichment (6-mer frequency, TF over GST control) in the experiment with SPIC; 1.2 fold enrichment (6-mer frequency, TF over GST control) with ELF4; 1.13 fold enrichment (6-mer frequency, TF over GST control) with ELK4. For the same sequence, the binding signal with ETV2 was 1.09 fold enrichment (6-mer frequency, TF over GST control); with ELF3, 1.1 fold enrichment (6-mer frequency, TF over GST control); with CRX, 1.99 fold enrichment (6-mer frequency, TF over GST control); with ETV1, 1.08 fold enrichment (6-mer frequency, TF over GST control).

As for CCTGCG, the binding signal with FEV is 1.28 fold enrichment (6-mer frequency, TF over GST control); with ETV5, 1.27 fold enrichment (6-mer frequency, TF over GST control); with HSF1, 1.1 fold enrichment (6-mer frequency, TF over GST control); with SPIC, 1.12 fold enrichment (6-mer frequency, TF over GST control); in the experiment with ELF4, 1.32 fold enrichment (6-mer frequency, TF over GST control); in the experiment with ELK4, 1.37 fold enrichment (6-mer frequency, TF over GST control). The binding signal with ETV2 is 1.41 fold enrichment (6-mer frequency, TF over GST control); with ELF3, 1.23 fold enrichment (6-mer frequency, TF over GST control); with CRX, 1.05 fold enrichment (6-mer frequency, TF over GST control); with ETV1 it was 1.39 fold enrichment (6-mer frequency, TF over GST control).

Regarding ACCTAT, the binding signal with FEV is 1.15 fold enrichment (6-mer frequency, TF over GST control); with ETV5 it was 1.14 fold enrichment (6-mer frequency, TF over GST control); with HSF1 it was 1.05 fold enrichment (6-mer frequency, TF over GST control); in the experiment with SPIC it was 1.11 fold enrichment (6-mer frequency, TF over GST control); in the experiment with ELF4, 1.24 fold enrichment (6-mer frequency, TF over GST control); with ELK4, 1.13 fold enrichment (6-mer frequency, TF over GST control). Besides, the binding signal in the experiment with ETV2 is 1.28 fold enrichment (6-mer frequency, TF over GST control); with ELF3, 1.24 fold enrichment (6-mer frequency, TF over GST control); with CRX, 1.09 fold enrichment (6-mer frequency, TF over GST control); in the experiment with ETV1, 1.21 fold enrichment (6-mer frequency, TF over GST control).

Turning to AATAAC, the binding signal is 1.25 fold enrichment (6-mer frequency, TF over GST control) with FEV; 1.3 fold enrichment (6-mer frequency, TF over GST control) with ETV5; 1.27 fold enrichment (6-mer frequency, TF over GST control) with HSF1; 1.42 fold enrichment (6-mer frequency, TF over GST control) in the experiment with SPIC; 1.32 fold enrichment (6-mer frequency, TF over GST control) with ELF4; 1.13 fold enrichment (6-mer frequency, TF over GST control) with ELK4. In addition, the binding signal with ETV2 is 1.31 fold enrichment (6-mer frequency, TF over GST control); in the experiment with ELF3 it was 1.25 fold enrichment (6-mer frequency, TF over GST control); with CRX, 1.32 fold enrichment (6-mer frequency, TF over GST control); with ETV1 it was 1.15 fold enrichment (6-mer frequency, TF over GST control).

For the origin of these results see article PMC7862700, “An all-to-all approach to the identification of sequence-specific readers for epigenetic DNA modifications on cytosine”.
